# A selection: hits, their analogues and other compounds. The true share with any hit is near 19%.
# DT40 TDP1 no CPT = qHTS for Inhibitors of human tyrosyl-DNA phosphodiesterase 1 (TDP1): qHTS in cells in absence of CPT | Potency, µM (titrated, usually from 46.2 µM), most hits filed as inhibitors | AID 686978, 2013 | 15% of 420,000 active | DT40 Tdp1-/- hTDP1 cells, no CPT, ATP luminescence, 48 h; further: nearly all actives have a fitted effect of over 55% in size
#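 A cellular qHTS used chicken DT40 cells lacking endogenous Tdp1 but carrying stably transfected human TDP1. Compounds were applied without camptothecin, and cell growth kinetics were judged by ATP-dependent luminescence after ≥48 hr.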
# IL1B secr inh = inhibitors of inflammasome signaling (IL-1 beta secretion). 4.7% of 360,000 active. THP-1 LPS/ATP IL-1B secretion, AlphaLISA, 16 h; hits give low values. activity change, % at 57.5 µM. AID 743279; in the data active means activity change below about -50%; inconclusive means mostly about -30% to -49%
#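 THP-1 cells pretreated 1 hr with compounds (up to 57.5 uM final), then stimulated with LPS (250 ng/mL final) plus ATP (1.25 mM final); secreted IL-1B measured by AlphaLISA after 16 hr, decreased signal indicating inhibition.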
# TDP1 block = inhibitors of human tyrosyl-DNA phosphodiesterase TDP1 | Q9NUW8 | recombinant TDP1, AlphaScreen DNA substrate cleavage | Potency, µM (doses to about 130 µM), usual class: inhibitors | 0.28% of 350,000 active; further: nearly all actives have a fitted effect of over 40% in size
# Target sequence (Q9NUW8 whole entry, looked up): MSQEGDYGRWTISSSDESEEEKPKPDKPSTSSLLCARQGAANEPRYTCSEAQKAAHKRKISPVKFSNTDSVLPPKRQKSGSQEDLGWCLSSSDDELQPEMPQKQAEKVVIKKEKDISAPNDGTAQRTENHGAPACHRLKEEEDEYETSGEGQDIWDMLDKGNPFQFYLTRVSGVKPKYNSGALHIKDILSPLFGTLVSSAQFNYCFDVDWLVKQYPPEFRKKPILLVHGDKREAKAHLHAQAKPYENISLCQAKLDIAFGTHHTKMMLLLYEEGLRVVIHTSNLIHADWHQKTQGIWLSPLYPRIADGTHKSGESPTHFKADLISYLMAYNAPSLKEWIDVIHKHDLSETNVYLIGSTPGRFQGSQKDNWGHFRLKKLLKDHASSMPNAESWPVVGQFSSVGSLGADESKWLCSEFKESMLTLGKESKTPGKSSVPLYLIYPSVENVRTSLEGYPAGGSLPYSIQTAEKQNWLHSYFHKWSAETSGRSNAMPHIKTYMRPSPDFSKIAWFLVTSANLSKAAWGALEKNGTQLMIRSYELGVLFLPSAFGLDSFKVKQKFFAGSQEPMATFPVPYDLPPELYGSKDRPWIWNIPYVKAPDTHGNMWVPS
#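 Recombinant human Tdp1 (E. coli-expressed, 1 nM final) preincubated with compounds 15 min at room temperature, then 5'-biotin/3'-phosphotyrosine-FITC DNA substrate (15 nM final) added for 5 min. AlphaScreen beads (10 ug/ml final) added 10 min; cleavage lowers signal.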
# Giardia kill = Giardia lamblia killing. 0.15% of 340,000 active. activity change, % at 7.66 µM, hits read low. Giardia lamblia trophozoite viability; in the data active means activity change below about -80%; inconclusive means between about -30% and that limit;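 further: parasites exposed to compound for two days anaerobically before the ATP read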
#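 Media and compound were dispensed first, then trophozoites at 100 cells/well; plates sat 48 hrs at 37 deg C without oxygen before ATP luminescence reagent was added and read after 15-30 min at room temperature.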
# DT40 TDP1 CPT = DT40-hTDP1 cell growth loss with CPT; 12% of 420,000 active; chicken DT40 Tdp1-/-;hTDP1 cells + 20 nM CPT, ATP luminescence, 48 h; AID 686979; Potency, µM (doses to about 46.2 µM), usual class: inhibitors; further: nearly all actives have a fitted effect of over 55% in size
#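 Chicken DT40 Tdp1-/- cells complemented with human TDP1, 400 cells/well, exposed to compounds plus 20 nM camptothecin for at least 48 h at 37 C; viability read as ATP content by CellTiter-Glo luminescence.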
# ELG1 DNA repair = inhibitors of ELG1-dependent DNA repair in HEK293T cells | 2.3% of 330,000 active | HEK293T ELG1-luciferase reporter, luminescence, 16 h; DNA damage induced by 5-fluorouridine | Potency, µM (titrated, usually from 46.1 µM), actives largely listed as inhibitors | AID 504467; further: nearly all actives have a fitted effect of over 55% in size
#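 Cells (2,000 per well) received 5-fluorouridine plus test compound or DMSO and were incubated 16 hr at 37 °C, 5% CO2. Luciferase activity was read by luminescence 30 min after ONE-Glo addition; signal suppression marked inhibition of damage-induced ELG1 function.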
# Numbers stand for hits; 0 = inactive; ? = inconclusive; - = not tested or not shown; [ ] = dose if it differs, or a comment. Unless noted, the call rests on the fitted dose curve; in most records, active means well fitted curve in the direction sought with a large enough effect; inconclusive means small, poorly fitted or top-dose-only effect, or another doubt; inactive means no such curve, though single readings can be large; an effect the other way counts as inactive or inconclusive.
SMILES,DT40 TDP1 no CPT,IL1B secr inh,TDP1 block,Giardia kill,DT40 TDP1 CPT,ELG1 DNA repair
CCN(CC)c1cc(C)c(/C=C/c2ccnc3ccccc23)cc1C,13µM,-,-,-,10µM,-
Cc1ccc(S(=O)(=O)/N=C2\C=C(Nc3cccc(C(=O)O)c3)C(=O)c3ccccc32)cc1,?,-93,0,0,?,23µM
CC(C)CC(NC(=O)C1CCC(C)CC1)C(=O)OCC(=O)c1ccc(Cl)cc1 (stereo not given),0,-,-,-,0,-
O=C(CSc1ccccc1F)NCC(c1ccco1)N1CCCCC1 (stereo not given),?,0,-,-,?,-
Cc1ccc(-c2nc3c(c(SCC(=O)N4CCOCC4)n2)Cc2c(CO)cnc(C)c2O3)cc1,10µM,0,0,0,23µM,?
CCN(CC)C(=O)C(c1ccccc1)S(=O)(=O)N1CCOCC1 (stereo not given),0,0,-,-,0,-
Cc1cccc(-n2ccnc2SCC(=O)Nc2ccc(F)cc2F)c1C,21µM,-,0,-,16µM,-
Cc1ccc(OCCN2CCN(c3ncnc4sc(C)c(C)c34)CC2)cc1,3.7µM,?,0,0,3.7µM,?
Cc1nc(Nc2ccc(Cl)cc2Cl)sc1C(=O)Nc1ccccc1,18µM,-94,0,0,26µM,?
COc1ccc(-c2sc3ccc(N4CCOCC4)cc3c2C#CC(C)(C)O)cc1,9.2µM,0,0,0,21µM,0
CCCC1CCC(c2ccc(C(N)=O)cc2)CC1 (stereo not given),0,0,0,0,0,0
COc1ccccc1Nc1nc(NCC2CCCO2)c2ccccc2n1 (stereo not given),20.6µM,-,0,0,23.1µM,?
CSc1ccc(/C=C/C(=O)c2ccc(O)cc2)cc1,0,-79,0,0,18µM,?
CN1CCN(C(=O)C2CCN(c3ncnc4c3nc3n4CCCCC3)CC2)CC1,0,0,0,0,0,0
COc1cccc(NC(=O)CSc2nc3c([nH]c4ccccc43)c(=O)n2-c2ccccc2)c1,?,-,0,-,?,-
O=C(Nc1nccs1)c1ccc(S(=O)(=O)N2CCCCC2)cc1,0,0,0,0,0,0
COc1cccc(/C=C2\SC(=S)N(CCCC(=O)N3CCCC3)C2=O)c1,21µM,-91,0,0,?,0
CC(=O)C[C@H]1c2cc(F)cc(F)c2S(=O)(=O)N1C1CCN(Cc2ccccc2)CC1,4µM,-,-,-,5.6µM,-
COC(=O)c1cc2c(C)[nH]c(C)c2cc(C(=O)OC)c1=O,6.5µM,0,0,0,7.3µM,0
O=[N+]([O-])c1c(Cl)cc(Cl)cc1Cl,-,-,0,-,-,-
CN1C(=O)CSC1=NC12CC3CC(CC(C3)C1)C2,?,0,0,0,0,0
CCOc1ccc(NC(=O)c2cc3c(=O)n(C)c4ccccc4c3n2C)cc1,16.4µM,0,0,0,8.2µM,0
CC(C)Oc1cccc(C2CC(=O)Nc3cc4c(cc32)OCO4)c1 (stereo not given),2.6µM,-,0,-,2.6µM,-
CC(OC(=O)c1ccc2ncsc2c1)C(=O)N(C)C1CCCCC1 (stereo not given),?,0,0,0,?,0
COc1cc(NC(=O)CSc2ncc(S(=O)(=O)c3ccc(Br)cc3)c(=O)[nH]2)cc(OC)c1,-,-,0,-,-,-
SMILES,DT40 TDP1 no CPT,IL1B secr inh,TDP1 block,Giardia kill,DT40 TDP1 CPT,ELG1 DNA repair
Cc1csc2c(NC3CCN(Cc4ccccc4)CC3)ncnc12,16.4µM,0,0,0,23.1µM,0
Clc1ccc(CNC2CCN(Cc3ccccc3)CC2)cc1,?,0,-,0,0,0
Cc1ccc(C(=O)N/N=C\c2cccnc2)s1,0,0,0,0,0,?
COc1ccc(-c2nc3ccccc3c(=O)n2Cc2ccco2)cc1COc1ccc(NC(C)=O)cc1,-,-,0,-,-,-
CCOc1ccc(N2CC(C(=O)NC3=NCCS3)CC2=O)cc1 (stereo not given),0,0,0,0,0,0
O=c1c2ccccc2c(/C=N/c2nnc(Cc3ccccc3)s2)c(O)n1-c1ccc(Cl)cn1,0,0,0,0,0,0
CCOc1ccc(-c2cc(NC(=O)Nc3cccc(C(C)=O)c3)c(C(=O)OC)s2)cc1,0,-,0,-,23.1µM,-
C/C(=N\Nc1nc2c(s1)CCCC2)c1ccccc1,15µM,0,0,0,16µM,?
c1ccc(Nc2nc(N3CCCC3)nc(N3CCCC3)n2)cc1,0,0,0,0,?,?
O=C(Nc1cc(Cl)ccc1O)c1cc(-c2ccc3c(c2)OCO3)on1,0,-,0,-,0,-
CC1CCN(CC(CS(=O)(=O)c2ccc([N+](=O)[O-])cc2)N2CCC(C)CC2)CC1 (stereo not given),2.3µM,-76,-,0,2.1µM,?
CC(C)(C)/C(COc1ccccc1[N+](=O)[O-])=N/O,0,0,0,0,?,0
Cc1ccc(NC(=O)CN2CCCC2c2cccn2C)c(Br)c1 (stereo not given),14.6µM,0,0,0,?,?
O=C(Cn1c(=O)ccc2cc(S(=O)(=O)N3CCCC3)ccc21)Nc1ccc(Cl)cc1,?,-,0,-,?,-
COc1ccccc1/C=C1\CCC(C2CCCC2)C1=O (stereo not given),?,0,-,0,0,?
Cc1ccc(/C=C2\SC(=S)N(C3CCS(=O)(=O)C3)C2=O)cc1 (stereo not given),15µM,0,0,0,?,0
FC(F)(F)c1ccccc1Cc1c(-c2ccccc2)nc2ccc(Cl)cn12,?,0,-,-,?,-
CCOC(=O)N1CCN(C(=O)CS(=O)(=O)c2cn(Cc3cccc(F)c3)c3ccccc23)CC1,0,0,0,0,0,?
Cc1cccc(NC(=O)CSc2nc(-c3ccccc3)cn2-c2ccccc2)c1C,23µM,-,0,-,?,-
Cc1sc2nc(C(C)C)nc(SCC(=O)NC3CC3)c2c1C,16µM,0,0[0.0935 µM],0,16µM,0
COc1ccc(C=O)cc1COc1ccc(F)cc1F,?,0,0,0,?,0
CCOC(=O)c1sc(NC(=O)c2c(CC)noc2C)nc1C,0,0,0,0,0,0
Cc1ccccc1Cn1c(=O)n(CCCCCC(=O)NCc2ccc3c(c2)OCO3)c(=O)c2sccc21,0,-,0,-,0,-
Cc1cc(-c2ccnc(-n3ncc(C(=O)NCC4COCCO4)c3C)n2)c(C)s1 (stereo not given),4.1µM,-,-,-,?,-
